# Measurements: PubChem BioAssay AID1159580 (chemical genetic matrix, 2015)
# The whole screen tested about 5,500 compounds, of which about 2,000 (36%) were called active. Not shown: some 18% with an inconclusive outcome. The list shows a part of the results. Unmarked numbers belong to inactive results. Cut-off read from the data, not from the text of the source: active = normalized growth mostly below about 0.91 (no sharp cut-off); inconclusive = no clear call, values can overlap the other calls; inactive = mostly above about 0.92.
# Test: chemical genetic growth profiling, strain panel (AID 1159580);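 note: tested at 20 µM; growth read once vehicle control cultures reached saturation at 30 °C; 1 = growth at the plate median or of vehicle wells; lower values mean less growth of the strain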
# Conditions: growth OD
compound,measurement,setting,value
CCCCCCCCCCc1ccc(-c2ccccc2)cc1,normalized growth,"S. cerevisiae deletion strains, locus YAL013W, strain DEP1, active compounds read low",0.982
same,normalized growth,"S. cerevisiae deletion strains, locus YBR229C, strain ROT2, active compounds read low",1.01
same,normalized growth,"S. cerevisiae deletion strains, locus YDL101C, strain DUN1, active compounds read low",0.99
same,normalized growth,"S. cerevisiae deletion strains, locus YDR150W, strain NUM1, active compounds read low",0.976
same,normalized growth,"S. cerevisiae deletion strains, locus YEL061C, strain CIN8, active compounds read low",0.988
same,normalized growth,"S. cerevisiae deletion strains, locus YGR078C, strain PAC10, active compounds read low",0.988
same,normalized growth,"S. cerevisiae deletion strains, locus YHR030C, strain SLT2, active compounds read low",0.769
same,normalized growth,"S. cerevisiae deletion strains, locus YHR087W, strain rtc3, active compounds read low",1.09
same,normalized growth,"S. cerevisiae deletion strains, locus YJL187C, strain SWE1, active compounds read low",1.01
same,normalized growth,"S. cerevisiae deletion strains, locus YJR043C, strain POL32, active compounds read low",0.992
same,normalized growth,"S. cerevisiae deletion strains, locus YJR075W, strain HOC1, active compounds read low",0.989
same,normalized growth,"S. cerevisiae deletion strains, locus YLR039C, strain RIC1, active compounds read low",0.992
same,normalized growth,"S. cerevisiae deletion strains, locus YLR058C, strain SHM2 (second series), active compounds read low",1.01
same,normalized growth,"S. cerevisiae deletion strains, locus YLR085C, strain ARP6, active compounds read low",0.845
same,normalized growth,"S. cerevisiae deletion strains, locus YLR262C, strain YPT6, active compounds read low",0.941
same,normalized growth,"S. cerevisiae deletion strains, locus YML094W, strain GIM5, active compounds read low",0.97
same,normalized growth,"S. cerevisiae deletion strains, locus YMR219W, strain ESC1, active compounds read low",0.998
same,normalized growth,"S. cerevisiae deletion strains, locus YMR263W, strain SAP30, active compounds read low",0.999
same,normalized growth,"S. cerevisiae deletion strains, locus YMR307W, strain GAS1, active compounds read low",0.669
same,normalized growth,"S. cerevisiae deletion strains, locus YNL153C, strain GIM3, active compounds read low",1
same,normalized growth,"S. cerevisiae deletion strains, locus YNL298W, strain CLA4 (second series), active compounds read low",0.926
same,normalized growth,"S. cerevisiae deletion strains, locus YNL322C, strain KRE1, active compounds read low",0.974
same,normalized growth,"S. cerevisiae deletion strains, locus YNR030W, strain Alg12, active compounds read low",0.958
same,normalized growth,"S. cerevisiae deletion strains, locus YPL055C, strain LGE1, active compounds read low",1.06
same,normalized growth,"S. cerevisiae deletion strains, locus YPL241C, strain CIN2, active compounds read low",0.982
same,normalized growth,"S. cerevisiae deletion strains, locus YPR135W, strain CTF4, active compounds read low",0.897
same,normalized growth,"S. cerevisiae strains, strain wild type, active compounds read low",0.902 (active)
